Test results: PubChem BioAssay (EPA / NIEHS)
Several values for one entry are separate records, joined by “and”; a condition that tells them apart may be missing. Equal entries are not always repeated. Activity calls are given as the source filed them. Rule for the calls: active = hit-call score of the fitted dose curve at least 0.9, where 1 is the maximum; inactive = score below 0.9.

Assay: BSK_3C_uPAR: BioMAP Diversity Plus: 3C Assay for Urokinase-type plasminogen activator receptor (uPAR) Biomarker Activity (AID 2282998)
Details: BioMAP 3C HUVEC, uPAR biomarker ELISA; actives raise or lower the signal
Protocol: BSK_3C is a cell-based, multiplexed-readout assay that uses umbilical vein endothelium, a human vascular primary cell, with measurements taken at 24 hours after chemical dosing in a 96-well plate.BSK_3CAR is an assay component measured in the BSK_3C assay. It measures uPAR antibody related to regulation of gene expression using ELISA technology.Data from the assay component BSK_3CAR was analyzed into 1 assay endpoint. This assay endpoint, BSK_3CAR, was analyzed with bidirectional fitting relative to DMSO as the negative control and baseline of activity. Using a type of binding reporter, gain or loss-of-signal activity can be used to understand changes in the signaling as they relate to the gene PLAUR. Furthermore, this assay endpoint can be referred to as a primary readout, because this assay has produced multiple assay endpoints where this one serves a signaling function. To generalize the intended target to other relatable targets, this assay endpoint is annotated to the cytokine intended target family, where the subfamily is plasmogen activator.
The levels of cell surface (or secreted, indicated by the prefix "s") biomarker endpoints were measured by ELISA. Overt cytotoxicity to cells in confluent adherent cultures (all systems other than the BT system) was assessed by measuring total protein levels using sulforhodamine B (SRB) staining in parallel cultures at the time of biomarker measurements, indicated as SRB endpoints. For proliferation assays for adherent cell types, individual cell types are cultured at sub-confluence and relative cell numbers quantified by SRB staining at time points optimized for each system (48 h: 3C and CASM3C systems; 72 h: BT and HDF3CGF systems; 96 h: SAg system). SRB was performed by staining cells with 0.1% SRB after fixation with 10% TCA and reading wells at 560 nm.Viability and proliferation of PBMC (T cells) was quantified by Alamar Blue reduction for the SAg and BT systems. For PBMC viability (referred to as PBMC Cytotoxicity within the assay endpoint names), cells were plated (75,000/well in a 96-well plate) and then chemical samples added for 1 h before addition of activators, SEB and TSST-1 (20 ng/mL final concentration each). Cells were incubated for 90 h. Then, Alamar Blue (20 uL/well) (Invitrogen, Cat DAL1100) was added for 6 h, and the plates were read with a fluorescence microplate reader at 546/580 nm (excitation/emission). For PBMC proliferation, cells were plated and activated as above but incubated for only 16 h prior to addition of Alamar Blue. Plates were read after 6 h.
With `O=C(O)C(Cl)Cl` the outcome was “inactive”.
For `COP(=O)(CCC(=O)NCO)OC`, the outcome was “inactive”.
For `ClC(Cl)(Cl)c1ccccc1`, the outcome was “inactive”.
In the case of `CCC(C)(C)c1ccc(O)cc1`, the outcome is reported as “inactive”.
For `ClC1=C(Cl)C2(Cl)C3C(Cl)C(Cl)CC3C1(Cl)C2(Cl)Cl` (stereo not given), the AC50 was 35.8 µM (active).
For `CCCCc1ccccc1`, the outcome was “inactive”.
In the case of `O=S1(=O)OCC2C(CO1)C1(Cl)C(Cl)=C(Cl)C2(Cl)C1(Cl)Cl` (stereo not given), the AC50 is reported as 20 µM (active).
For `N#Cc1cc([N+](=O)[O-])ccc1N`, the outcome was “inactive”.
In the case of `CC(Cl)CN(C)C` (stereo not given), the outcome is reported as “inactive”.
In the case of `ClC(Cl)c1ccccc1`, the outcome is reported as “inactive”.
With `CSC(C)(C)C=NO` the outcome was “inactive”.
In the case of `N#Cc1c(-c2ccc(Cl)cc2)[nH]c(C(F)(F)F)c1Br`, the AC50 is reported as 0.469 µM (active).
For `CCOP(=S)(OCC)SCSCC`, the outcome was “inactive”.
For `OCC(F)(F)OC(F)(F)C(F)(F)OC(F)(F)C(F)(F)OC(F)(F)F`, the AC50 was 43.9 µM (active) and 46.4 µM (active).
With `O=P1(N(CCCl)CCCl)NCCCO1` (stereo not given) the outcome was “inactive”.
For `Nc1ccc2ccccc2c1`, the outcome was “inactive”.
For `CC(C)(C)c1ccccc1OP(=O)(Oc1ccccc1)Oc1ccccc1`, the AC50 was 20 µM (active).
For `Nc1ccc(Cl)cc1`, the outcome was “inactive”.
For `CCNc1nc(Cl)nc(NC(C)(C)C)n1`, the outcome was “inactive”.
In the case of `CCOP(=S)(OCC)SCSc1ccc(Cl)cc1`, the AC50 is reported as 0.397 µM (active).
For `ClC(Cl)=C(c1ccc(Cl)cc1)c1ccccc1Cl`, the AC50 was 10.5 µM (active).
For `CCCCN(CCCC)N=O`, the outcome was “inactive”.
For `O=P(OCC(Br)CBr)(OCC(Br)CBr)OCC(Br)CBr` (stereo not given), the AC50 was 17.4 µM (active).
For `O=C(O)C1C(C(=O)O)C2(Cl)C(Cl)=C(Cl)C1(Cl)C2(Cl)Cl` (stereo not given), the outcome was “inactive”.
With `CCCCCCCc1ccc(O)cc1` the AC50 was 38.2 µM (active).
With `OCC1CO1` (stereo not given) the outcome was “inactive”.
In the case of `c1ccc2c(c1)Nc1ccccc1S2`, the outcome is reported as “inactive”.
In the case of `CC(C)(C)c1ccc(O)cc1`, the outcome is reported as “inactive”.
For `C=CC(=O)OCC(CC)(COC(=O)C=C)COC(=O)C=C`, the AC50 was 3.57 µM (active).
With `CCOC(=O)c1ccccc1C(=O)OCC` the outcome was “inactive”.
With `CC(O)C(F)(F)C(F)(F)F` (stereo not given) the outcome was “inactive”.
For `CC(Cc1ccc(OCC(=O)O)cc1)NCC(O)c1csc(C(F)(F)F)n1` (stereo not given), the outcome was “inactive”.
With `Cc1c([N+](=O)[O-])cc2c(c1[N+](=O)[O-])C(C)(C)CC2(C)C` the AC50 was 0.87 µM (active).
With `c1ccc(OP(Oc2ccccc2)Oc2ccccc2)cc1` the outcome was “inactive”.
With `O=[N+]([O-])c1ccccc1` the outcome was “inactive”.
For `CCCCOCCOP(=O)(OCCOCCCC)OCCOCCCC`, the outcome was “inactive”.
In the case of `O=S(=O)(F)C(F)(F)C(F)(F)C(F)(F)C(F)(F)C(F)(F)C(F)(F)C(F)(F)C(F)(F)F`, the outcome is reported as “inactive”.
In the case of `c1ccc2c(c1)sc1ccccc12`, the outcome is reported as “inactive”.
With `CCOP(=S)(S)OCC` the outcome was “inactive”.
In the case of `O=[N+]([O-])c1ccc(Cl)c(Cl)c1`, the outcome is reported as “inactive”.
